In PubChem BioAssay (NCATS):
Records with an inconclusive call do not appear. Entries that show only a call come without a potency. Values without a mark were called inactive. Active and inactive are the calls of the source. The call rests on the fitted dose curve; in most records, active means well fitted curve in the direction sought with a large enough effect; inconclusive means small, poorly fitted or top-dose-only effect, or another doubt; inactive means no such curve, though single readings can be large; an effect the other way counts as inactive or inconclusive.

How the values were obtained:
Furin (Homo sapiens) = Furin (Homo sapiens) (UniProt P09958); test: Furin counterscreen qHTS for Zika virus inhibitors (AID 1347149); further: potency means the concentration at half of the fitted maximal effect; nearly all actives have a fitted effect of over 70% in size
Procedure, shortened: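 Fluorogenic cleavage of BOC-RVRR-AMC (2 microM final, Km ~15 µM) was monitored (ex 340, em 450 nm) at 37C after 15 min RT preincubation of 5 nM furin with compounds in HEPES pH 7.0 buffer with CaCl2 and Triton X-100. Percent inhibition was fitted to a 4-parameter Hill curve.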

[1] = Confirmatory screen GU Rhodamine qHTS for Zika virus inhibitors qHTS (AID 1347157); further: potency means the concentration at half of the fitted maximal effect; nearly all actives have a fitted effect of over 70% in size
Procedure, shortened: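 Buffer 10 mM Tris-HCl pH 8.0, 0.01% Tween 20. Unlinked protease 25 nM; compound preincubation 15 min, RT, protected from light. Substrate Rhod110, 1.5 microM; ~15% conversion in 15 min.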

[2] = test system: Zika virus NS2B-NS3 protease (linked); test: 384 well plate NINDS AMC confirmatory qHTS for Zika virus inhibitors (AID 1347163);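 further: linked protease at 5 30 or 60 nM final depending on run; fluorescence of AMC released from Ac-VKTGKR-AMC peptide cleaved by the protease; top concentration of the series differs between compounds; nearly all actives have a fitted effect of over 50% in size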
Procedure, shortened: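 Linked NS2B-NS3 protease (final 5 nM, 30 nM or 60 nM) was preincubated with compounds (final up to 1 mM) for ~15 minutes. Ac-VKTGKR-AMC substrate (final 30 microM) then reacted for 25 minutes at room temperature in the dark. Fluorescence (ex 355/em 460 nm) was normalized to no-enzyme and no-inhibitor controls.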

[3] = Tertiary RLuc qRT-PCR qHTS assay for Zika virus inhibitors (AID 1347169); further: top concentration of the series differs between compounds; nearly all actives have a fitted effect of over 55% in size
Procedure, shortened: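 Inhibition of ZIKV-RLuc replication in Vero cells, read as Renilla luminescence 1-1.5 hrs after live-cell substrate addition, following 48-72 hrs infection at MOI 1-2 in presence of compound.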

Chain of Furin (Homo sapiens) (P09958 whole entry, looked up): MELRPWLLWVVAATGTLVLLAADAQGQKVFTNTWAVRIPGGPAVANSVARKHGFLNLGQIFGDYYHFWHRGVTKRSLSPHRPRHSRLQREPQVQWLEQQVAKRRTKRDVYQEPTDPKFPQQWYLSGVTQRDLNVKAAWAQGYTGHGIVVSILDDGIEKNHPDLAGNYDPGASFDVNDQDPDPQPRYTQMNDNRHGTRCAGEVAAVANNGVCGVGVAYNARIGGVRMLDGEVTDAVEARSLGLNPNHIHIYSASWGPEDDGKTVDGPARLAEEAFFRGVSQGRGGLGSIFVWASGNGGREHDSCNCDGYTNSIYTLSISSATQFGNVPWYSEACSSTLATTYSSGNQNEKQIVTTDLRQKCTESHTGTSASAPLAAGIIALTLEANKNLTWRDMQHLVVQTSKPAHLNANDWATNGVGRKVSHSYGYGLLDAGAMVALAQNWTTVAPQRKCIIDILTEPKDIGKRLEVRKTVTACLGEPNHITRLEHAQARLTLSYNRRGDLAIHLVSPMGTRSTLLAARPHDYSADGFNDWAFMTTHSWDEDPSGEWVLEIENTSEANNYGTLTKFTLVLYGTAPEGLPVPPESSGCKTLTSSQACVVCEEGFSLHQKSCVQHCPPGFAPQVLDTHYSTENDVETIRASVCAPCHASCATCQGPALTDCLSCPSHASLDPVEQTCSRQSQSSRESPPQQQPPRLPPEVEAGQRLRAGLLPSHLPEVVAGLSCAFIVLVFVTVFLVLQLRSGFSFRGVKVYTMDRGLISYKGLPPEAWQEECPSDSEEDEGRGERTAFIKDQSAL

**Q.** For `Cc1cc(NC(=O)c2ccc(Cl)c(Cl)c2)ccc1-c1cc2ccccc2oc1=O`, which Potency (Furin (Homo sapiens)) is on record?
**A.** 66.3 µM (active)

**Q.** And the Potency [1]?
**A.** 44.7 µM (active)

**Q.** And the Potency [2]?
**A.** inactive

**Q.** And the Potency [3]?
**A.** inactive
